In PubChem BioAssay (Tox21):
Records with an inconclusive call do not appear. Active and inactive are the calls of the source. Unless noted, the call rests on the fitted dose curve.

Key:
[1] = Nuclear factor erythroid 2-related factor 2/antioxidant responsive element (Nrf2/ARE) small molecule agonists: qHTS cell viability counter screen in human keratinocytes (AID 1919968; active means well fitted curve in the direction sought with a large enough effect in the repeat runs; an effect the other way counts as inactive or inconclusive; further: nearly all actives have a fitted effect of over 55% in size; further: potency means the concentration at half of the fitted maximal effect)
Procedure, shortened: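 In human HaCaT keratinocytes stably expressing an ARE-driven luciferase, compound exposure lasted 23 h at 37 C under 5% CO2. Viable cells are quantified with a protease-based fluorogenic reagent (CellTiter-Fluor) read 1 h after addition.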

[2] = Nuclear factor erythroid 2-related factor 2/antioxidant responsive element (Nrf2/ARE) small molecule agonists: luciferase reporter gene qHTS assay in human keratinocytes (AID 1919969); further: nearly all actives have a fitted effect of over 35% in size
[3] = biological target: Gonadotropin-releasing hormone receptor (Homo sapiens) (UniProt P30968); experiment: Human gonadotropin-releasing hormone receptor (GnRHR) small molecule agonists, calcium flux assay in GnRHR-HEK293 cells (AID 1920063); further: nearly all actives have a fitted effect of over 35% in size
Procedure, shortened: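 Intracellular calcium rise is the read-out: engineered human GnRHR HEK293 cells, dye-loaded, are exposed to DMSO-dissolved compounds and fluorescence at Ex/Em 480/540 is tracked for 3 min.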

[4] = biological target: KiSS-1 receptor (Homo sapiens) (UniProt Q969F8); experiment: Human kisspeptin (KISS1R) small molecule agonists, calcium flux assay in KISS1R-HEK293 cells (AID 1920064; active means well fitted curve in the direction sought with a large enough effect in the repeat runs; an effect the other way counts as inactive or inconclusive)
Procedure, shortened: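 Concentration-response testing used 15 concentrations in triplicate on human KISS1R-expressing HEK293 cells. Calcium-dependent fluorescence (Ex/Em 480/540) was followed kinetically for 3 min after compound transfer.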

[5] = G protein-coupled receptor (GPCR) small molecule agonists, calcium flux assay: HEK293 wild type cell line counter screen (AID 1920065)
Procedure, shortened: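 Fluorescence intensity signals activation. After overnight (18 h) culture and a 1 h calcium dye load at 37 C, compounds are added by pin tool and the plate read at 480/540 nm for 3 min in 1 s steps.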

[6] = p53 small molecule agonists, cell-based qHTS assay with human liver microsomes (AID 1963577);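 further: p53 response element beta-lactamase reporter cells with liver microsomes plus NADPH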
Procedure, shortened: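 Compounds act here after metabolic activation: human liver microsomes and NADPH, both at 0.5 mg/mL final, were co-added to p53RE-bla cells. Incubation ran 16 h at 37 C, followed by LiveBLAzer detection.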

[7] = p53 small molecule agonists, cell-based qHTS assay with rat liver microsomes (AID 1963578)
Procedure, shortened: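 Read-out is beta-lactamase reporter fluorescence (LiveBLAzer, 2 h, room temperature, dark) in p53RE-bla cells treated 16 h at 37 C with compound, rat liver microsomes and NADPH, both 0.5 mg/mL final.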

[8] = p53 small molecule agonists, cell-based qHTS assay with rat liver microsomes: qHTS cell viability counter screen (AID 1963580); further: nearly all actives have a fitted effect of over 45% in size
Procedure, shortened: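 Cytotoxicity counter screen: intracellular ATP read by CellTiter-Glo luminescence in the p53 reporter wells. HCT-116 p53RE-bla cells were treated for 16 h at 37 C alongside rat liver microsomes and NADPH, each 0.5 mg/mL final.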

[9] = p53 small molecule agonists, cell-based qHTS assay (AID 1963582; active means well fitted activation curve with a large enough effect in the signal ratio in the repeat runs, not every such curve was filed as active; the % refers to the signal ratio)
Procedure, shortened: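 After plating, p53RE-bla cells sat 5 h in the incubator; compounds or DMSO vehicle were pinned in; a 16 h incubation at 37 C followed; FRET substrate was added and, 2 h later at RT, fluorescence was measured.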

[10] = biological target: 5-hydroxytryptamine receptor 2A (Homo sapiens) (UniProt P28223); experiment: 5-hydroxytryptamine receptor 2A (HTR2A) small molecule antagonists, cell-based qHTS assay (AID 1963586); further: nearly all actives have a fitted effect of over 45% in size; further: potency means the concentration at half of the fitted maximal effect
Procedure, shortened: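 CHO cells stably expressing human HTR2A were plated for 18 h at 37 C, then loaded with calcium dye for 1 h. Compounds were preincubated 5 min at room temperature before DOI (4 nM solution) was added. Kinetic fluorescence was read for 3 min.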

[11] = biological target: 5-hydroxytryptamine receptor 2A (Homo sapiens) (UniProt P28223); experiment: 5-hydroxytryptamine receptor 2A (HTR2A) small molecule agonists, cell-based qHTS assay (AID 1963587); further: nearly all actives have a fitted effect of over 30% in size; further: potency means the concentration at half of the fitted maximal effect
Procedure, shortened: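 Kinetic calcium-flux fluorescence (2 min, 1 sec intervals) after compound addition in agonist mode. HTR2A-CHO cells were cultured 18 h, then dye-loaded 1 h at 37 C.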

[12] = biological target: Muscarinic acetylcholine receptor M1 (Homo sapiens) (UniProt P11229); experiment: Cholinergic receptor muscarinic 1 (CHRM1) small molecule agonists, cell-based qHTS assay (AID 1963589); further: nearly all actives have a fitted effect of over 35% in size
Procedure, shortened: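 Fluorescent calcium dye reports M1 activation in stably transfected CHO cells. Compounds, 15 concentrations, added after 1 h dye loading at 37 C; kinetic reading at 1 sec intervals.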

[13] = cAMP Responsive Elements (CRE) small molecule agonists, cell-based qHTS assay (AID 1963590); further: potency means the concentration at half of the fitted maximal effect
Procedure, shortened: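 Compound exposure lasted 3 h at 37 C/5% CO2 in CRE-bla HEK 293T cells grown in assay medium with 10% dialyzed FBS and 25 mM HEPES. Reporter signal came from LiveBLAzer B/G FRET substrate, 2 h, room temperature.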

[14] = cAMP Responsive Elements (CRE) small molecule antagonists, cell-based qHTS assay (AID 1963591; active means well fitted inhibition curve with a large enough effect in the signal ratio in the repeat runs, not every such curve was filed as active; the % refers to the signal ratio)
Procedure, shortened: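 Stimulation used NKH477 at a final 0.25 uM for 3 h in compound-treated CRE-bla HEK293T cells, seeded 18 h beforehand. Reporter activity was measured with LiveBLAzer B/G FRET substrate after 2 h at room temperature.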

[15] = biological target: Beta-2 adrenergic receptor (Homo sapiens) (UniProt P07550); experiment: Adrenergic beta2 receptor (ADRB2) small molecule antagonists, cell-based qHTS assay (AID 1963592); further: nearly all actives have a fitted effect of over 50% in size; further: potency means the concentration at half of the fitted maximal effect
Procedure, shortened: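 Assay format: CHO-ADRB2 cells, 18-20hr seeding at 37C/5% CO2, then compound plus 1nM isoproterenol agonist mix for 0.5hr RT. Homogeneous time-resolved fluorescence cAMP detection after 1hr, expressed as 665/615 nm ratio.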

[16] = biological target: D(2) dopamine receptor (Homo sapiens) (UniProt P14416); experiment: Dopamine D2 receptor (DRD2) small molecule agonists, cell-based qHTS assay (AID 1963594); further: nearly all actives have a fitted effect of over 35% in size
Procedure, shortened: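 cAMP accumulation in DRD2-HEK293 cells measured by HTRF after 1 h detection; compounds added 10 min before NKH477 (200nM […]) forskolin-analogue stimulation, 30 min at room temperature, with Ro20-1724 present at 0.1 mM final.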

[17] = biological target: D(2) dopamine receptor (Homo sapiens) (UniProt P14416); experiment: Dopamine D2 receptor (DRD2) small molecule antagonists, cell-based qHTS assay (AID 1963595; active means well fitted inhibition curve with a large enough effect in the signal ratio in the repeat runs, with a control signal flat; the % refers to the signal ratio; further: potency means the concentration at half of the fitted maximal effect)
Procedure, shortened: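 In this cell-based antagonist screen, compounds act for 10 min at room temperature before a 30 min challenge with 12 nM quinpirole and 200 nM NKH477. cAMP is quantified by HTRF competition in DRD2-HEK293 cells containing 0.1 mM Ro20-1724.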

[18] = biological target: Muscarinic acetylcholine receptor M1 (Homo sapiens) (UniProt P11229); experiment: Cholinergic receptor muscarinic 1 (CHRM1) small molecule antagonists, cell-based qHTS assay (AID 1963588); further: nearly all actives have a fitted effect of over 40% in size
Procedure, shortened: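 Compounds were tested at 15 concentrations in three independent runs. Dye-loaded CHRM1-CHO cells were exposed 5 min at room temperature before stimulation by acetylcholine added at 50nM. Intracellular calcium was read kinetically on FDSS for 3 min.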

[19] = biological target: Beta-2 adrenergic receptor (Homo sapiens) (UniProt P07550); experiment: Adrenergic beta2 receptor (ADRB2) small molecule agonists, cell-based qHTS assay (AID 1963593);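 further: CHO cells stably overexpressing human ADRB2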
Procedure, shortened: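 CHO cells stably over-expressing ADRB2 were plated overnight at 37C, then dosed with compounds plus a stimulation mix containing 100uM IBMX and 25uM Ro-20-1724 for 0.5hr at room temperature. cAMP was measured by HTRF competition, 1hr.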

[20] = p53 small molecule agonists, cell-based qHTS assay: qHTS cell viability counter screen (AID 1963581); further: nearly all actives have a fitted effect of over 45% in size
Procedure, shortened: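 Luminescence from CellTiter-Glo, reflecting ATP content, serves as the cytotoxicity measure; it is taken after the 2 h reporter substrate step in HCT-116 p53RE-bla cells dosed for 16 h at 37 C.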

Measured: Potency

KiSS-1 receptor (Homo sapiens), sequence (Q969F8 whole entry, looked up): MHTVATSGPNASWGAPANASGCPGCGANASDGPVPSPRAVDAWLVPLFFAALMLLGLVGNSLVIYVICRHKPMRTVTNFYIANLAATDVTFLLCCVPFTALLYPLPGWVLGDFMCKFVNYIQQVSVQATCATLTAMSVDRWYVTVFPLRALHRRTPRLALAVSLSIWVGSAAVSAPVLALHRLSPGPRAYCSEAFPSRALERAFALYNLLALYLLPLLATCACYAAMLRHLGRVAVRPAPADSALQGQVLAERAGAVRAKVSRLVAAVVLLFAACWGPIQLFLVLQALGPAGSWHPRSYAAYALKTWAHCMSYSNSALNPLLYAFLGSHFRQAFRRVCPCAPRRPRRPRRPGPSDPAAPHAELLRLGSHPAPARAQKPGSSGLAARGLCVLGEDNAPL
5-hydroxytryptamine receptor 2A (Homo sapiens), sequence (P28223 whole entry, looked up): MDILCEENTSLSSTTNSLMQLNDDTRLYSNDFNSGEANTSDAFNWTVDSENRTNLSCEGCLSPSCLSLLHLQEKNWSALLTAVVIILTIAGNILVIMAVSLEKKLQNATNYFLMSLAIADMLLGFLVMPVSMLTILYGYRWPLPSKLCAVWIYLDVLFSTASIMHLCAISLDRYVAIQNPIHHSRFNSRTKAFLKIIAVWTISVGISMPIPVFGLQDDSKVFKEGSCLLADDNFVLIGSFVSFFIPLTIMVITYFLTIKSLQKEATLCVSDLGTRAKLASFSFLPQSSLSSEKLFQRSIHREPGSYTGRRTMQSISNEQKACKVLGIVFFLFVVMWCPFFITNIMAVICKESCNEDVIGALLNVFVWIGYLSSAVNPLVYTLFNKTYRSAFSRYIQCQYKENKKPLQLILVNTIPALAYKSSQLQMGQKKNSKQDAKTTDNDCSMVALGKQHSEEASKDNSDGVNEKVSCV
Gonadotropin-releasing hormone receptor (Homo sapiens), sequence (P30968 whole entry, looked up): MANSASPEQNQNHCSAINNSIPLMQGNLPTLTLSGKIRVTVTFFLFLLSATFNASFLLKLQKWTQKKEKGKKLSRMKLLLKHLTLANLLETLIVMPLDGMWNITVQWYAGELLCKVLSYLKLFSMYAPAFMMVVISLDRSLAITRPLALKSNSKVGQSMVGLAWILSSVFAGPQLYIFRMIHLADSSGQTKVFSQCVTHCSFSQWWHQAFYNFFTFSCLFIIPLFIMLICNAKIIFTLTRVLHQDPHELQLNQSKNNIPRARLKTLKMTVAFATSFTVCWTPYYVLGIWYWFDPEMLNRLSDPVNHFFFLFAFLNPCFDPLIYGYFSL
Muscarinic acetylcholine receptor M1 (Homo sapiens), sequence (P11229 whole entry, looked up): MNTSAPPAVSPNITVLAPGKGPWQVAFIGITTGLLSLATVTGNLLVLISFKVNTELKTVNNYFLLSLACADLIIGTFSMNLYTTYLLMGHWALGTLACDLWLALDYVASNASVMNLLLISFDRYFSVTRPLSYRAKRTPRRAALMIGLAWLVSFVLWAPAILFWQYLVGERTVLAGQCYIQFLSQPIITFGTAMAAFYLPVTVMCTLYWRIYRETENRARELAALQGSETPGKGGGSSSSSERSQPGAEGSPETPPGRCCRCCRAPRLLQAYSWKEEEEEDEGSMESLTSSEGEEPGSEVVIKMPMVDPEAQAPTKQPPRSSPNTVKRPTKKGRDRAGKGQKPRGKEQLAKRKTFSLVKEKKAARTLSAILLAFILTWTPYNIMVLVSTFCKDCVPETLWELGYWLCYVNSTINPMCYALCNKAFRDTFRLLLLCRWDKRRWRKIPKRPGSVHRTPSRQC
D(2) dopamine receptor (Homo sapiens), sequence (P14416 whole entry, looked up): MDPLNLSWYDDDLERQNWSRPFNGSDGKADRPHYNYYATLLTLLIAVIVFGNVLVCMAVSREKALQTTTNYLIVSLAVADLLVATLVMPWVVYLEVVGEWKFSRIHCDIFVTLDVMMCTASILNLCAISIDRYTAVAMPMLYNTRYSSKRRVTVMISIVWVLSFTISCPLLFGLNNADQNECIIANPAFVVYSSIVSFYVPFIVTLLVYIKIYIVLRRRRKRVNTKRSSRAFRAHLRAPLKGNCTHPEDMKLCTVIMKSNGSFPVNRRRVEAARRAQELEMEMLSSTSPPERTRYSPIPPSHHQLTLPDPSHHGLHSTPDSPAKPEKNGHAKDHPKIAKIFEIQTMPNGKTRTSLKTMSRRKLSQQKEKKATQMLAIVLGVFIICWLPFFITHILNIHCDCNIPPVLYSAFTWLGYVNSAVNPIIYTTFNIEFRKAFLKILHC
Beta-2 adrenergic receptor (Homo sapiens), sequence (P07550 whole entry, looked up): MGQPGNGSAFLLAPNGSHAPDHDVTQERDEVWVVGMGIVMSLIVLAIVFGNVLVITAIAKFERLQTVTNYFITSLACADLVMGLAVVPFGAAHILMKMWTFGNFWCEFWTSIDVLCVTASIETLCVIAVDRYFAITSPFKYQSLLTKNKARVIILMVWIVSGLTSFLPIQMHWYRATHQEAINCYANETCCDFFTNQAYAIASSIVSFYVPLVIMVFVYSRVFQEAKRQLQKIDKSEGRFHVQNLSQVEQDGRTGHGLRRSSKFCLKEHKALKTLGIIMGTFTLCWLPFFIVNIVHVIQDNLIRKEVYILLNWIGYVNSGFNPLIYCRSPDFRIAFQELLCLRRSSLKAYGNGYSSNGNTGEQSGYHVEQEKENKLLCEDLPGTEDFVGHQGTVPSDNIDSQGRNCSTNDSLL

CC(=O)OC(C)=O
not listed: [18] | [19] | [20]
inactive: all other assays above

COc1ccccc1OC(=O)Oc1ccccc1OC
not listed: [17] | [20]
inactive: all other assays above

CCC(=O)O[C@]1(C(=O)SCF)[C@H](C)C[C@H]2[C@@H]3C[C@H](F)C4=CC(=O)C=C[C@]4(C)[C@@]3(F)[C@@H](O)C[C@@]21C
not listed: [9] | [13] | [18] | [19]
inactive: all other assays above

CC(C)(Sc1cc(C(C)(C)C)c(O)c(C(C)(C)C)c1)Sc1cc(C(C)(C)C)c(O)c(C(C)(C)C)c1
not listed: [10] | [11] | [12] | [14] | [15] | [18] | [19]
inactive: all other assays above

O=C1NCN(c2ccccc2)C12CCN(CCCC(c1ccc(F)cc1)c1ccc(F)cc1)CC2
active: [1] 29800 nM | [10] 51.6 nM | [15] 23700 nM | [17] 33.5 nM
not listed: [9] | [13] | [14] | [18] | [19] | [20]
inactive: all other assays above

CC/C(=C\C(=N/O)C(N)=O)C(C)[N+](=O)[O-] (stereo not drawn)
not listed: [9] | [13] | [19]
inactive: all other assays above

CN1CCC[C@@H]1Cc1c[nH]c2ccc(CCS(=O)(=O)c3ccccc3)cc12
active: [10] 365 nM | [11] 107 nM
not listed: [19] | [20]
inactive: all other assays above

COCCO
not listed: [20]
inactive: all other assays above

Cc1nc2ccccn2c(=O)c1CCN1CCC(C(=O)c2ccc(F)cc2)CC1
active: [17] 531 nM
not listed: [9] | [14] | [15] | [19]
inactive: all other assays above

Nc1nc(Cl)nc2c1ncn2[C@@H]1O[C@H](CO)[C@@H](O)[C@@H]1F
active: [13] 29800 nM
not listed: [9] | [10] | [11] | [16] | [19]
inactive: all other assays above
